Only some compounds are listed: those with a hit (about 7.5% of all), similar ones and a draw of the others.
Rab9 promoter act = qHTS Assay for Rab9 Promoter Activators; Huh7 Rab9 promoter-luciferase reporter, luminescence, 24 h; Potency, µM (series often up to 9.22 µM), for inactives: top-dose activation, negative = inhibition, most hits filed as activators; actives 2.8% (n = 320,000); AID 485297, 2010; also: % of control where 0% means no effect; nearly all actives have a fitted effect of over 60% in size
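Steps: seed 1500 Huh7 Rab9-luc cells per well, rest 2 h at 37 °C; add compound in DMSO; incubate 24 h; add luciferase reagent, 10 min ambient; read luminescence.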
FLuc counter = qHTS profiling assay for firefly luciferase inhibitor/activator using purifed enzyme and Km concentrations of substrates (counterscreen for miR-21 project). Luciferin 4-monooxygenase (Photinus pyralis), P08659. purified FLuc, Km substrates, luminescence inhibition. Potency, µM (highest dose often 57.5 µM), for the others: at the highest dose activity change, negative = inhibition, usual class: inhibitors. actives 6.9% (n = 360,000);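 also: plate controls were vehicle for no effect and reference inhibitor for full effect; nearly all actives have a fitted effect of over 55% in size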
Target sequence (P08659 whole entry, looked up): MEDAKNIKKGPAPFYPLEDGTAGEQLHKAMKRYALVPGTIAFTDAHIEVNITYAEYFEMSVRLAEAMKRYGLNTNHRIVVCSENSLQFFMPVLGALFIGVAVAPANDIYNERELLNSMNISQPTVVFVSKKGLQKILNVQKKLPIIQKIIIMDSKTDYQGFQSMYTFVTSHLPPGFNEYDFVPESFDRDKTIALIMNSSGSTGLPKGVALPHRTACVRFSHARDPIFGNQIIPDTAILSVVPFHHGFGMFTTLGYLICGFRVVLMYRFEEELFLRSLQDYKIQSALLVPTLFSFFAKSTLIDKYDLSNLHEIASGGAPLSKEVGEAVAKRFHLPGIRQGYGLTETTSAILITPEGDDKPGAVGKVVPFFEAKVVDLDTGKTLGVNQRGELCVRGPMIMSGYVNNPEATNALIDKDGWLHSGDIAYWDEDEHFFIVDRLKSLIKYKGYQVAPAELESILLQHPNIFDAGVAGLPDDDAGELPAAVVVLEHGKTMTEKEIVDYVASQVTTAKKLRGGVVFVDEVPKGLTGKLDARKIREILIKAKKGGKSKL
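Purified P. pyralis luciferase (10nM final) with 10uM D-luciferin and 10uM ATP (Km levels) in 50mM Tris acetate pH 7.5, 10mM Mg acetate, 0.01% Tween-20, 0.05% BSA; qHTS 6-point titration, ~60 µM downward; luminescence read.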
SMN2 splice enh = qHTS Assay for Enhancers of SMN2 Splice Variant Expression | HEK293 SMN2-luciferase splicing reporter, luminescence, 30-36 h | Potency, µM (top dose mostly 46.1 µM), without a hit: at the top dose activity change, positive = activation, actives largely listed as activators | actives 2.8% (n = 210,000) | AID 1458, 2008; also: % of control where 0% means no effect; nearly all actives have a fitted effect of over 55% in size
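HEK293 cells carry an SMN2 minigene-luciferase reporter in which exon 7 inclusion puts luciferase in frame. Cells were seeded at 2000 cells/well, attached for 10-12 hours, then exposed to compounds for 30-36 hours at 37C before ONE-Glo luminescence.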
KinaseGlo FLuc = Counterscreen for Luciferase (Kinase-Glo TM) Inhibition; Luciferin 4-monooxygenase (Photuris pensylvanica), Q27757; Kinase-Glo luciferase, ATP luminescence, 8 min; Potency, µM (highest dose often 38.3 µM), inactives show at the top dose activity change, negative = inhibition, usual class: inhibitors; actives 0.28% (n = 200,000); AID 1379, 2008; also: % is scaled to controls: 0 for no effect and ±100 for the full control effect; nearly all actives have a fitted effect of over 60% in size
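Compounds were added to a substrate mix at pH 7.2 (50 mM imidazole, 10 uM ATP, within the enzyme's linear range), followed by Kinase-Glo detection reagent; luminescence was measured after 8 minutes at ambient temperature.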
ELG1 genotoxic = qHTS screen for small molecules that induce genotoxicity in human embryonic kidney (HEK293T) cells expressing luciferase-tagged ELG1; HEK293T ELG1-luciferase reporter, luminescence, 16 h; Potency, µM (top dose mostly 46 µM), for the others: top-dose activity change, positive = activation, usual class: activators; actives 1.3% (n = 330,000); also: % of control where 0% means no effect; nearly all actives have a fitted effect of over 60% in size
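After overnight (16 hr) compound treatment at 37 °C, ELG1-luciferase HEK293T cells were lysed with ONE-Glo; luminescence quantified 30 min later at room temperature.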
NPC1 prom act = qHTS Assay for NPC1 Promoter Activators. Huh7 NPC1 promoter luciferase reporter, 24 h. Potency, µM (doses to about 9.22 µM), for the others: at the top dose activation, hits mostly activators. actives 2.4% (n = 320,000); also: % of control where 0% means no effect; nearly all actives have a fitted effect of over 60% in size
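Luminescence read-out of NPC1 promoter-driven luciferase in stably transfected Huh7 cells; compounds delivered in DMSO and left 24 h at 37C, 5% CO2, qHTS titration format.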
* marks the source's active call; other numbers are inactive results; ? = inconclusive; . = no result given; ! = not confirmed by another sample; [ ] = dose if it differs, or a comment. Calls follow the shape of the dose curve; as a rule, active = well fitted curve in the direction sought with a large enough effect; inconclusive = small, poorly fitted or top-dose-only effect, or another doubt; inactive = no such curve, though single readings can be large; an effect the other way counts as inactive or inconclusive. Potency is read from the fitted curve at half-maximal effect.

SMILES	Rab9 promoter act	FLuc counter	SMN2 splice enh	KinaseGlo FLuc	ELG1 genotoxic	NPC1 prom act
c1coc(C2=Nc3cccc4cccc(c34)N2)c1	20%	?	-37%	-8%	-5%	13%
Brc1ccc(N/N=C(/N=Nc2nn[nH]n2)c2ccccc2)cc1	-41%	19µM*	-117%	?	-2%	-31%
Cc1ccccc1C(=O)N1CCN(CCc2ccccn2)CC1	.	1%	.	.	.	.
COc1ccccc1C(=O)NC(=O)COC(=O)C1CCC1	0%	8.5µM*	.	.	-4%	-3%
Cc1ccc(Cn2c(=O)n(Cc3ccccc3)c(=O)c3c(C)c(C)sc32)cc1	.	2%	10%	.	.	.
O=C(CSc1nnc(-c2ccccc2)c(-c2ccccc2)n1)NC1CCCC1	.	-11%	.	.	.	.
COc1ccc(/C=C2/C(=O)N(c3cccc(F)c3)N=C2C)c(OC)c1	0%	?	.	.	-6%	2%
Cc1ncsc1C(=O)Nc1nc2c(s1)CCCC2	1µM*	7.6µM*	11µM*	6.3µM*	?	2.5µM*
COc1ccccc1C(=O)COC(=O)c1cc(=O)[nH]c2ccccc12	-1%	-8%	.	.	?	-2%
Cc1ccc(/C=C/C(=O)c2nc3ccccc3[nH]2)cc1	11%	0.76µM*	?	-22%	1%	0%
O=C1C2C3C=CC(C4CC34)C2C(=O)N1c1cccc2ccccc12 (stereo unspecified)	10%	6.7µM*	.	.	4%	14%
c1csc(-c2nn3cnnc3c3ccccc23)c1	-7%	8%	-5%	-1%	0%	-4%
NS(=O)(=O)c1ccc(CCNC(=O)Cc2cccs2)cc1	0%	-2%	.	.	0%	-3%
CCc1ccccc1NC(=O)Cn1c(=O)nc(-c2ccccc2)c2ccccc21	.	-8%	.	.	.	.
O=c1cc(-c2ccc(C3CCCCC3)cc2)[nH][nH]1	1%	11µM*	9%	-1%	17%	4%
CCCOC(=O)c1ccc(NC(=O)c2ccc(Br)o2)cc1	27%	17µM*	-1%	-3%	?	26%
Cc1ccc(-c2cc(C(=O)NCCCN3CCOCC3)c3ccccc3n2)cc1	-2%	?	.	.	15%	2%
CCC(CC)C(=O)Nc1nnc(S(=O)(=O)N2c3ccccc3CC2C)s1 (stereo unspecified)	0%	17µM*!	.	.	-5%	-2%
Nc1ccc(C2=Nc3cccc4cccc(c34)N2)cc1	9%	21µM*	.	?	-1%	21%
Cc1ccc(C(=O)Nc2ncc(C)s2)o1	4µM*	11µM*	13µM*	?	?	3.2µM*
COc1ccc2c(CC(=O)Nc3nc(C)cs3)coc2c1	?	24µM*	-3%	-4%	-3%	10%
CCOc1ccc(NC(=O)COc2ccccc2)c([N+](=O)[O-])c1	3.5µM*	3µM*	?	-4%	?	?
CCn1nc(C)c2c(-c3ccccc3)cc(=O)n(C(C)C(=O)NCc3ccccc3OC)c21 (stereo unspecified)	.	-15%	.	.	.	.
CCOC(=O)N1CCN(CC(=O)Nc2nc3ccccc3s2)CC1	0%	0%	.	.	-4%	-5%
O=C(Nc1cccc2cccnc12)[C@@H]1[C@@H](C(=O)O)[C@H]2CC[C@@H]1O2	.	.	-9%[9.22 µM]	-6%[7.66 µM]	.	.
SMILES	Rab9 promoter act	FLuc counter	SMN2 splice enh	KinaseGlo FLuc	ELG1 genotoxic	NPC1 prom act
CCC(C)NC(=O)C1CCC(CNS(=O)(=O)c2ccc(Cl)cc2)CC1 (stereo unspecified)	.	0%	.	.	.	.
CN(C)c1ccc(N=Cc2cccn2C)cc1	24%	3.4µM*	.	.	15µM*	16%
O=C(NC(=S)NC1CCCC1)c1ccccc1	?	17µM*	.	.	?	?
O=C(Nc1c(Cl)cccc1Cl)c1cc(-c2ccc3c(c2)OCO3)on1	.	-22%	15%	.	.	.
CC(C)[C@@H](NC(=O)C1CCC(CNC(=O)[C@H](Cc2ccccc2)NC(=O)OC(C)(C)C)CC1)C(=O)O (stereo partly specified)	-2%	-1%	.	.	1%	2%
CC(C)(C)c1ccc(-c2cc(N)n[nH]2)cc1	-5%	9.5µM*	-12%	-6%	3%	0%
CC1CCN(C(=O)c2ccc3c(c2)OCCO3)CC1	25%	?	?	-2%	?	26%
Cc1ccc(Cn2ccnc2C(=O)Nc2ccccc2)cc1	1.6µM*	7.6µM*	16µM*	1%	?	4µM*
Cc1nnc(SCc2cccc3ccccc23)s1	?	24µM*	.	.	?	?
O=C(CSc1nc2ccccc2o1)N/N=C/c1ccc(O)c(O)c1	-2%	19µM*	.	.	14%	-5%
C[C@H](NC(=O)c1ccco1)C(=O)N1CCN(c2ccc(C(F)(F)F)cn2)CC1	.	.	.	.	-3%	.
Cc1ccc(NC(=S)c2ccc(N(C)C)cc2)cc1	1.3µM*	1.7µM*	4.5µM*	-4%	3.7µM*	0.89µM*
O=c1oc(-c2ccccc2)nc2sc3c(c12)CCCC3	?	1.2µM*	?	?	23%	24%
COC(=O)[C@H](Cc1ccccc1)NC(=O)O[C@@H]1C(=O)c2cc(OC)ccc2O[C@H]1c1cccc(OC)c1	.	.	18%	1%	.	.
CCOC(=O)COc1ccccc1/C=C1/NC(=O)NC1=O	-1%	6%	-11%	-3%	-1%	-1%
Cc1cc(NC(=O)NCc2ccc3c(c2)CCN3C(=O)c2ccccc2)ccc1Br	.	-15%	.	.	.	.
COc1ccc(N=CC2=C(O)c3ccccc3C2=O)cc1	0.32µM*	0.15µM*	4µM*	4.5µM*	?	0.71µM*
CCOc1ccc2c(c1)C(=O)c1cc(OCC(=O)O)ccc1-2	2%	3.4µM*	.	.	-8%	14%
O=C(NCCS(=O)(=O)N1CCN(c2ccccc2F)CC1)C(c1ccccc1)c1ccccc1	.	1%	.	.	.	.
COc1ccc(-c2nnc(CSc3ncnc4sc5c(c34)CCC5)o2)cc1OC	-3%	11%	-4%	-11%	23µM*	-2%
COc1ccc(-c2nc3ccccc3s2)cc1NC(=O)c1ccccc1OC	.	11µM*	?	.	.	.
